Reference: PubChem BioAssay AID1159580 (chemical genetic matrix, 2015)
Screen size: about 5,500 compounds; about 2,000 (36%) were called active. Not shown: some 18% with an inconclusive outcome. No stated cut-off is given here; in the data, active means normalized growth mostly below about 0.91 (no sharp cut-off); inconclusive means no clear call, values can overlap the other calls; inactive means mostly above about 0.92. Some of the results follow.

Assay: chemical genetic growth profiling, strain panel (AID 1159580);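 further: tested at 20 µM; growth read once vehicle control cultures reached saturation at 30 °C; 1 = growth at the plate median or of vehicle wells; lower values mean less growth of the strain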
Conditions: growth OD

Measured: normalized growth

c1ccc2[nH]c(-c3cscn3)nc2c1
inactive: S. cerevisiae deletion strains, locus YKL068W, hits give low values 1 | S. cerevisiae deletion strains, locus YKL085W, strain MDH1 (second series), hits give low values 0.996 | S. cerevisiae deletion strains, locus YKL085W, strain MDH1, hits give low values 0.996 | S. cerevisiae deletion strains, locus YKL160W, strain elf1, hits give low values 1.01 | S. cerevisiae deletion strains, locus YKL190W, strain CNB1, hits give low values 0.993 | S. cerevisiae deletion strains, locus YKR001C, strain vps1, hits give low values 0.976 | S. cerevisiae deletion strains, locus YKR026C, strain gcn3, hits give low values 1.02 | S. cerevisiae deletion strains, locus YKR091W, strain srl3, hits give low values 1.01 | S. cerevisiae deletion strains, locus YLL001W, strain dnm1, hits give low values 1 | S. cerevisiae deletion strains, locus YLL026W, hits give low values 1.01 | S. cerevisiae deletion strains, locus YLL041C, strain sdh2, hits give low values 1.02 | S. cerevisiae deletion strains, locus YLR027C, strain aat2, hits give low values 1.01 | S. cerevisiae deletion strains, locus YLR039C, strain RIC1, hits give low values 0.963 | S. cerevisiae deletion strains, locus YLR058C, strain SHM2, hits give low values 0.997 | S. cerevisiae deletion strains, locus YLR102C, strain apc9, hits give low values 1.01 | S. cerevisiae deletion strains, locus YLR113W, strain HOG1, hits give low values 0.985 | S. cerevisiae deletion strains, locus YLR221C, strain rsa3, hits give low values 0.97 | S. cerevisiae deletion strains, locus YLR258W, strain gsy2, hits give low values 0.968 | S. cerevisiae deletion strains, locus YLR262C, strain YPT6 (second series), hits give low values 0.95 | S. cerevisiae deletion strains, locus YLR262C, strain YPT6, hits give low values 0.968 | S. cerevisiae deletion strains, locus YLR268W, strain sec22, hits give low values 0.945 | S. cerevisiae deletion strains, locus YLR320W, strain mms22, hits give low values 0.899 | S. cerevisiae deletion strains, locus YLR330W, strain CHS5, hits give low values 0.995 | S. cerevisiae deletion strains, locus YLR342W, strain FKS1 (second series), hits give low values 1.01 | S. cerevisiae deletion strains, locus YLR342W, strain FKS1, hits give low values 1 | S. cerevisiae deletion strains, locus YLR357W, strain rsc2, hits give low values 0.984 | S. cerevisiae deletion strains, locus YLR370C, strain arc18, hits give low values 0.975 | S. cerevisiae deletion strains, locus YLR371W, strain rom2, hits give low values 1.02 | S. cerevisiae deletion strains, locus YLR384C, strain iki3, hits give low values 1.01 | S. cerevisiae deletion strains, locus YLR418C, strain cdc73, hits give low values 0.979 | S. cerevisiae deletion strains, locus YML016C, strain PPZ1, hits give low values 0.997 | S. cerevisiae deletion strains, locus YML032C, strain rad52, hits give low values 0.979 | S. cerevisiae deletion strains, locus YML120C, strain ndi1, hits give low values 1 | S. cerevisiae deletion strains, locus YMR058W, strain fet3, hits give low values 0.993 | S. cerevisiae deletion strains, locus YMR078C, strain ctf18, hits give low values 1 | S. cerevisiae deletion strains, locus YMR125W, strain sto1, hits give low values 1.04 | S. cerevisiae deletion strains, locus YMR129W, hits give low values 1.01 | S. cerevisiae deletion strains, locus YMR205C, strain PFK2, hits give low values 0.982 | S. cerevisiae deletion strains, locus YMR223W, strain ubp8, hits give low values 1.02 | S. cerevisiae deletion strains, locus YMR231W, strain pep5, hits give low values 1.02 | S. cerevisiae deletion strains, locus YMR263W, strain SAP30, hits give low values 0.973 | S. cerevisiae deletion strains, locus YMR307W, strain GAS1, hits give low values 0.928 | S. cerevisiae deletion strains, locus YNL067W, strain RPL9B, hits give low values 0.961 | S. cerevisiae deletion strains, locus YNL071W, strain lat1, hits give low values 0.954 | S. cerevisiae deletion strains, locus YNL128W, strain TEP1, hits give low values 1.01 | S. cerevisiae deletion strains, locus YNL183C, strain NPR1, hits give low values 0.927 | S. cerevisiae deletion strains, locus YNL209W, strain ssb2, hits give low values 0.984 | S. cerevisiae deletion strains, locus YNL233W, strain BNI4, hits give low values 0.958 | S. cerevisiae deletion strains, locus YNL248C, strain rpa49, hits give low values 1.01 | S. cerevisiae deletion strains, locus YNL250W, strain rad50, hits give low values 1.04 | S. cerevisiae deletion strains, locus YNL271C, strain bni1, hits give low values 1 | S. cerevisiae deletion strains, locus YNL298W, strain CLA4, hits give low values 1.01 | S. cerevisiae deletion strains, locus YNL307C, strain MCK1, hits give low values 1 | S. cerevisiae deletion strains, locus YNL322C, strain KRE1 (second series), hits give low values 0.991 | S. cerevisiae deletion strains, locus YNL322C, strain KRE1, hits give low values 0.987 | S. cerevisiae deletion strains, locus YNR049C, strain mso1, hits give low values 1.01 | S. cerevisiae deletion strains, locus YNR052C, strain pop2, hits give low values 0.983 | S. cerevisiae deletion strains, locus YOL012C, strain htz1 2.38 | S. cerevisiae deletion strains, locus YOL147C, strain pex11, hits give low values 1.01 | S. cerevisiae deletion strains, locus YOR001W, strain rrp6, hits give low values 1 | S. cerevisiae deletion strains, locus YOR061W, strain CKA2, hits give low values 0.996 | S. cerevisiae deletion strains, locus YOR069W, strain VPS5, hits give low values 1 | S. cerevisiae deletion strains, locus YOR070C, strain gyp1, hits give low values 0.991 | S. cerevisiae deletion strains, locus YOR080W, strain dia2, hits give low values 1.01 | S. cerevisiae deletion strains, locus YOR083W, strain WHI5, hits give low values 0.977 | S. cerevisiae deletion strains, locus YOR106W, strain vam3, hits give low values 1.03 | S. cerevisiae deletion strains, locus YOR136W, strain idh2, hits give low values 0.995 | S. cerevisiae deletion strains, locus YOR144C, strain elg1, hits give low values 1.02 | S. cerevisiae deletion strains, locus YOR184W, strain ser1, hits give low values 0.932 | S. cerevisiae deletion strains, locus YOR231W, strain MKK1, hits give low values 1 | S. cerevisiae deletion strains, locus YOR265W, strain rbl2, hits give low values 0.997 | S. cerevisiae deletion strains, locus YOR270C, strain vph1, hits give low values 0.961 | S. cerevisiae deletion strains, locus YOR290C, strain snf2, hits give low values 0.944 | S. cerevisiae deletion strains, locus YOR316C, strain cot1, hits give low values 0.998 | S. cerevisiae deletion strains, locus YPL051W, strain arl3, hits give low values 0.991 | S. cerevisiae deletion strains, locus YPL078C, strain atp4, hits give low values 0.995 | S. cerevisiae deletion strains, locus YPL106C, strain sse1, hits give low values 1.08 | S. cerevisiae deletion strains, locus YPL240C, strain hsp82, hits give low values 0.997 | S. cerevisiae deletion strains, locus YPL256C, strain CLN2, hits give low values 0.957 | S. cerevisiae deletion strains, locus YPR119W, strain clb2, hits give low values 1.01 | S. cerevisiae deletion strains, locus YPR141C, strain kar3, hits give low values 1.01 | S. cerevisiae deletion strains, locus YPR163C, strain tif3, hits give low values 1 | S. cerevisiae deletion strains, locus YPR167C, strain met16, hits give low values 1 | S. cerevisiae deletion strains, strain wtn01, hits give low values 0.977 | S. cerevisiae strains, strain wild type, hits give low values 0.995
active: S. cerevisiae deletion strains, locus YML124C, strain tub3, hits give low values 0.636 | S. cerevisiae deletion strains, locus YNL153C, strain GIM3, hits give low values 0.0845 | S. cerevisiae deletion strains, locus YPL241C, strain CIN2, hits give low values 0.0871
